# The source made the active and inactive calls. Rule for the calls: active = hit-call score of the fitted dose curve at least 0.9, where 1 is the maximum; inactive = score below 0.9.
# Read-out: Bcl-2 (BAD) gene, BAD (gene 572)
# Experiment: LTEA_HepaRG_BAD: Life Technologies and Expression Analysis (LTEA) Assay for Bcl-2 (BAD) gene using HepaRG (AID 2283469)
# Settings: mRNA level, 48 h; actives raise or lower the signal
# Procedure, shortened: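 Differentiated HepaRG cells were exposed in duplicate in 0.5% DMSO for 48 h to eight-point half-log concentrations up to 100 uM. BAD mRNA was measured by Fluidigm TaqMan qRT-PCR, normalized to ACTB, GAPDH and POLR2A, and fitted bidirectionally against DMSO.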
# Sequence of Apoptosis regulator Bcl-2 (Homo sapiens) (P10415 whole entry, looked up): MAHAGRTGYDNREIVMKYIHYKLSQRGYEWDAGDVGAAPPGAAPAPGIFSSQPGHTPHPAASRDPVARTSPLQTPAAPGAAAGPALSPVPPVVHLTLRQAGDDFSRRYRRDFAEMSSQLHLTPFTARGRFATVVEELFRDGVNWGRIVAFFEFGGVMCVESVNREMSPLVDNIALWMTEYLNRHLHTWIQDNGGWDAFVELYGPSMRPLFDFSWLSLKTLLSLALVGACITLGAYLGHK
row,SMILES,outcome
1,OCC1CO1 (stereo not given),inactive
2,CCC1(c2ccccc2)C(=O)N=C(O)NC1=O (stereo not given),inactive
3,CCOC(=O)c1ccccc1C(=O)OCC,inactive
4,Cc1ccc(N)cc1N,inactive
5,Nc1ccc(Cl)cc1,inactive
6,O=P(Oc1ccccc1)(Oc1ccccc1)Oc1ccccc1,inactive
7,CCCCCCCc1ccc(O)cc1,inactive
8,CCN(CC)c1ccccc1,inactive
9,c1ccc2c(c1)Nc1ccccc1S2,inactive
10,O=P1(N(CCCl)CCCl)NCCCO1 (stereo not given),inactive
11,Cc1ccc(O)cc1C,inactive
12,Nc1cc2c3c(c1)C(c1ccccc1)=N[C@@H](NC(=O)c1cccnc1)C(=O)N3CC2,inactive
13,CCCN(CCC)c1c([N+](=O)[O-])cc(C(C)C)cc1[N+](=O)[O-],inactive
14,O=C(O)C1C(C(=O)O)C2(Cl)C(Cl)=C(Cl)C1(Cl)C2(Cl)Cl (stereo not given),inactive
15,O=[N+]([O-])c1ccccc1,inactive
16,CCC(C)(C)c1ccc(O)cc1,inactive
17,CC(Cl)(Cl)C(=O)O,inactive
18,CC(C)(C)c1ccc(O)cc1,inactive
19,Nc1ccc2ccccc2c1,inactive
20,CCCCN(CCCC)N=O,inactive
21,COCCOCCO,inactive
22,O=C(O)C(Cl)Cl,inactive

# Read-out: Bcl-2 (BAX) gene, BAX (gene 581)
# Experiment: LTEA_HepaRG_BAX: Life Technologies and Expression Analysis (LTEA) Assay for Bcl-2 (BAX) gene using HepaRG (AID 2283470)
# Settings: mRNA level, 48 h; actives raise or lower the signal
# Procedure, shortened: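 Differentiated HepaRG cells exposed 48 h in serum-free induction medium, eight half-log concentrations from 100 uM, in duplicate, 0.5% DMSO vehicle. BAX mRNA by TaqMan qRT-PCR, normalised to ACTB, GAPDH and POLR2A.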
row,SMILES,outcome
1,OCC1CO1 (stereo not given),inactive
2,CCC1(c2ccccc2)C(=O)N=C(O)NC1=O (stereo not given),inactive
3,CCOC(=O)c1ccccc1C(=O)OCC,inactive
4,Cc1ccc(N)cc1N,inactive
5,Nc1ccc(Cl)cc1,inactive
6,O=P(Oc1ccccc1)(Oc1ccccc1)Oc1ccccc1,inactive
7,CCCCCCCc1ccc(O)cc1,inactive
8,CCN(CC)c1ccccc1,inactive
9,c1ccc2c(c1)Nc1ccccc1S2,inactive
10,O=P1(N(CCCl)CCCl)NCCCO1 (stereo not given),inactive
11,Cc1ccc(O)cc1C,inactive
12,Nc1cc2c3c(c1)C(c1ccccc1)=N[C@@H](NC(=O)c1cccnc1)C(=O)N3CC2,inactive
13,CCCN(CCC)c1c([N+](=O)[O-])cc(C(C)C)cc1[N+](=O)[O-],inactive
14,O=C(O)C1C(C(=O)O)C2(Cl)C(Cl)=C(Cl)C1(Cl)C2(Cl)Cl (stereo not given),inactive
15,O=[N+]([O-])c1ccccc1,inactive
16,CCC(C)(C)c1ccc(O)cc1,inactive
17,CC(Cl)(Cl)C(=O)O,inactive
18,CC(C)(C)c1ccc(O)cc1,inactive
19,Nc1ccc2ccccc2c1,inactive
20,CCCCN(CCCC)N=O,inactive
21,COCCOCCO,inactive
22,O=C(O)C(Cl)Cl,inactive

# Read-out: Alpha-fetoprotein (AFP) gene, AFP (gene 174)
# Experiment: LTEA_HepaRG_AFP: Life Technologies and Expression Analysis (LTEA) Assay for Alpha-fetoprotein (AFP) gene using HepaRG (AID 2283472)
# Settings: mRNA level, 48 h; actives raise or lower the signal
# Procedure, shortened: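 Differentiated human HepaRG cells exposed 48 h in serum-free induction medium, 8-point half-log series from 100 uM in 0.5% DMSO, duplicate. AFP mRNA by qRT-PCR, normalized to ACTB, GAPDH, POLR2A; bidirectional fit vs DMSO.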
SMILES,outcome,AC50
OCC1CO1 (stereo not given),inactive,–
CCC1(c2ccccc2)C(=O)N=C(O)NC1=O (stereo not given),inactive,–
CCOC(=O)c1ccccc1C(=O)OCC,inactive,–
Cc1ccc(N)cc1N,inactive,–
Nc1ccc(Cl)cc1,inactive,–
O=P(Oc1ccccc1)(Oc1ccccc1)Oc1ccccc1,–,50 µM (active)
CCCCCCCc1ccc(O)cc1,inactive,–
CCN(CC)c1ccccc1,inactive,–
c1ccc2c(c1)Nc1ccccc1S2,inactive,–
O=P1(N(CCCl)CCCl)NCCCO1 (stereo not given),inactive,–
Cc1ccc(O)cc1C,inactive,–
Nc1cc2c3c(c1)C(c1ccccc1)=N[C@@H](NC(=O)c1cccnc1)C(=O)N3CC2,inactive,–
CCCN(CCC)c1c([N+](=O)[O-])cc(C(C)C)cc1[N+](=O)[O-],–,50 µM (active)
O=C(O)C1C(C(=O)O)C2(Cl)C(Cl)=C(Cl)C1(Cl)C2(Cl)Cl (stereo not given),inactive,–
O=[N+]([O-])c1ccccc1,inactive,–
CCC(C)(C)c1ccc(O)cc1,inactive,–
CC(Cl)(Cl)C(=O)O,inactive,–
CC(C)(C)c1ccc(O)cc1,inactive,–
Nc1ccc2ccccc2c1,inactive,–
CCCCN(CCCC)N=O,inactive,–
COCCOCCO,inactive,–
O=C(O)C(Cl)Cl,inactive,–

# Read-out: Apolipoprotein A-V (APOA5) gene, APOA5 (gene 116519)
# Experiment: LTEA_HepaRG_APOA5: Life Technologies and Expression Analysis (LTEA) Assay for Apolipoprotein A-V (APOA5) gene using HepaRG (AID 2283474)
# Settings: mRNA level, 48 h; actives raise or lower the signal
# Procedure, shortened: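 Readout is APOA5 transcript level by qRT-PCR on Fluidigm dynamic arrays, normalized to three housekeeping genes. HepaRG cultures received chemicals for 48 h at up to 100 uM (half-log steps, 0.5% DMSO), with gain or loss scored relative to DMSO.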
SMILES,outcome,AC50
OCC1CO1 (stereo not given),inactive,–
CCC1(c2ccccc2)C(=O)N=C(O)NC1=O (stereo not given),inactive,–
CCOC(=O)c1ccccc1C(=O)OCC,inactive,–
Cc1ccc(N)cc1N,inactive,–
Nc1ccc(Cl)cc1,inactive,–
O=P(Oc1ccccc1)(Oc1ccccc1)Oc1ccccc1,–,50 µM (active)
CCCCCCCc1ccc(O)cc1,inactive,–
CCN(CC)c1ccccc1,inactive,–
c1ccc2c(c1)Nc1ccccc1S2,inactive,–
O=P1(N(CCCl)CCCl)NCCCO1 (stereo not given),inactive,–
Cc1ccc(O)cc1C,inactive,–
Nc1cc2c3c(c1)C(c1ccccc1)=N[C@@H](NC(=O)c1cccnc1)C(=O)N3CC2,inactive,–
CCCN(CCC)c1c([N+](=O)[O-])cc(C(C)C)cc1[N+](=O)[O-],–,0.123 µM (active)
O=C(O)C1C(C(=O)O)C2(Cl)C(Cl)=C(Cl)C1(Cl)C2(Cl)Cl (stereo not given),inactive,–
O=[N+]([O-])c1ccccc1,inactive,–
CCC(C)(C)c1ccc(O)cc1,inactive,–
CC(Cl)(Cl)C(=O)O,inactive,–
CC(C)(C)c1ccc(O)cc1,inactive,–
Nc1ccc2ccccc2c1,inactive,–
CCCCN(CCCC)N=O,inactive,–
COCCOCCO,inactive,–
O=C(O)C(Cl)Cl,inactive,–

# Read-out: Apoptosis regulator Bcl-2 (Homo sapiens) (UniProt P10415)
# Experiment: LTEA_HepaRG_BCL2: Life Technologies and Expression Analysis (LTEA) Assay for Bcl-2 gene using HepaRG (AID 2283475)
# Settings: mRNA level, 48 h; actives raise or lower the signal
# Procedure, shortened: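 Differentiated human HepaRG cells in serum-free induction medium exposed 48 h, in duplicate, to 8-point half-log series from 100 uM in 0.5% DMSO. BCL2 mRNA by qRT-PCR (TaqMan/Fluidigm), normalized to ACTB, GAPDH, POLR2A; bidirectional fit against DMSO.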
SMILES,outcome,AC50
OCC1CO1 (stereo not given),inactive,–
CCC1(c2ccccc2)C(=O)N=C(O)NC1=O (stereo not given),inactive,–
CCOC(=O)c1ccccc1C(=O)OCC,inactive,–
Cc1ccc(N)cc1N,inactive,–
Nc1ccc(Cl)cc1,inactive,–
O=P(Oc1ccccc1)(Oc1ccccc1)Oc1ccccc1,–,80.4 µM (active)
CCCCCCCc1ccc(O)cc1,inactive,–
CCN(CC)c1ccccc1,inactive,–
c1ccc2c(c1)Nc1ccccc1S2,inactive,–
O=P1(N(CCCl)CCCl)NCCCO1 (stereo not given),inactive,–
Cc1ccc(O)cc1C,inactive,–
Nc1cc2c3c(c1)C(c1ccccc1)=N[C@@H](NC(=O)c1cccnc1)C(=O)N3CC2,inactive,–
CCCN(CCC)c1c([N+](=O)[O-])cc(C(C)C)cc1[N+](=O)[O-],inactive,–
O=C(O)C1C(C(=O)O)C2(Cl)C(Cl)=C(Cl)C1(Cl)C2(Cl)Cl (stereo not given),inactive,–
O=[N+]([O-])c1ccccc1,inactive,–
CCC(C)(C)c1ccc(O)cc1,inactive,–
CC(Cl)(Cl)C(=O)O,inactive,–
CC(C)(C)c1ccc(O)cc1,inactive,–
Nc1ccc2ccccc2c1,inactive,–
CCCCN(CCCC)N=O,inactive,–
COCCOCCO,inactive,–
O=C(O)C(Cl)Cl,inactive,–

# Reference: PubChem BioAssay (EPA / NIEHS)
